The list is not random: actives were taken first. Their share in the collection is about 1.7%.
KCNH2 WT inh: qHTS for Inhibitors of KCHN2 3.1: Wildtype qHTS; activity change, % at 1.84 µM; Voltage-gated inwardly rectifying potassium channel KCNH2 (Homo sapiens), Q12809; U2OS, BacMam KCNH2, thallium flux FluxOr; stronger effect = lower value; 340,000 compounds, 0.37% hits;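 active = maximum activity change below -70%; inconclusive = maximum activity change between -70% and -50%; inactive = maximum activity change above -50%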
Target sequence (Q12809 whole entry, looked up): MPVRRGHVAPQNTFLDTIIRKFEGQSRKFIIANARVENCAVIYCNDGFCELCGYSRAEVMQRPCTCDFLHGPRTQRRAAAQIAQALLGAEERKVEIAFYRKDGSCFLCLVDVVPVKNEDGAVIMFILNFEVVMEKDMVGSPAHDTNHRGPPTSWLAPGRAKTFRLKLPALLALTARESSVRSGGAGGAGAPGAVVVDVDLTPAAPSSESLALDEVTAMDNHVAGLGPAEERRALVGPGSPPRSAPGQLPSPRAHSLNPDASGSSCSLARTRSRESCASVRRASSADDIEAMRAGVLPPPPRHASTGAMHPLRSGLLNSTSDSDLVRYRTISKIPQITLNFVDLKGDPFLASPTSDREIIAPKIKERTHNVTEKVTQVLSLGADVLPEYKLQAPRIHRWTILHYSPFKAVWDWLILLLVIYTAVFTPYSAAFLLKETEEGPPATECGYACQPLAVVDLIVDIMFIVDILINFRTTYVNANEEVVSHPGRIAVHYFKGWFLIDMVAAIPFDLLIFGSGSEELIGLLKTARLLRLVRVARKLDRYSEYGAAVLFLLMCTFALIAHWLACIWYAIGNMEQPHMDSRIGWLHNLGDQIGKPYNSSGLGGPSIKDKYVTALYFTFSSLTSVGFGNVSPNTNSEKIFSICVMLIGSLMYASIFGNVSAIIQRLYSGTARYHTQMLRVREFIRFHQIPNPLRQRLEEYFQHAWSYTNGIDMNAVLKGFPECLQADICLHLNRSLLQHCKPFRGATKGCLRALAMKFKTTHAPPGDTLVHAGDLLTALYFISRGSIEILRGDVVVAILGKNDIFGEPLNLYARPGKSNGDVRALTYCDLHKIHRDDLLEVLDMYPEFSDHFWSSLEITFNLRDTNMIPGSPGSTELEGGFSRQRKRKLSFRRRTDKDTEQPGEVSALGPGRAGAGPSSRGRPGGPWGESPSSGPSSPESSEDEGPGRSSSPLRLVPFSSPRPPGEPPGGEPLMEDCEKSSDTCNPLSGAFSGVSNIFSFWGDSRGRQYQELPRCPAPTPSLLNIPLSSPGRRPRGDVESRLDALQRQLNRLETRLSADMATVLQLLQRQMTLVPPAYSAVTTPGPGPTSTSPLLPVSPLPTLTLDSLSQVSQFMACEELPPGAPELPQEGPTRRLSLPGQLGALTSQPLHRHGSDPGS
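U2OS cells transduced with wild-type KCNH2 virus are loaded with FluxOr dye for 45 min, and thallium flux is measured in kinetic reads before and after stimulation buffer. Rate constants are normalized to DMSO controls.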
Giardia killer: Small Molecules that selectively kill Giardia lamblia: qHTS; Giardia lamblia trophozoite viability; activity change, % at 7.66 µM, hits read low; 340,000 compounds, 0.15% hits; in the data active = activity change below about -80%; inconclusive = between about -30% and that limit;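 note: parasites exposed to compound for two days anaerobically before the ATP read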
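Each well holds 100 Giardia trophozoites and compound. After two days (48 hrs) at 37 deg C in anaerobic conditions, ATP is quantified by luminescence.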
KCNH2 3.1 block: qHTS for Inhibitors of KCHN2 3.1: Mutant qHTS | Potassium voltage-gated channel subfamily H member 2, brain isoform KCNH2 3.1 (human) | 340,000 compounds, 0.95% hits | activity change, % (tested at about 1.8 µM) | U2OS KCNH2 3.1, thallium flux FluxOr; stronger effect = lower value | AID 720553, 2013;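 active = maximum activity change below -70%; inconclusive = maximum activity change from -70% to -50%; inactive = maximum activity change above -50%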;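 note: thallium influx rate constant from kinetic fluorescence after stimulation buffer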
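Normalized rate constant (relative to positive and negative DMSO controls) derived from a 2 min kinetic fluorescence read after stimulation; U2OS cells expressing the 3.1 isoform via virus at 1.77 x 10^8 /mL.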
USP1 inh: Inhibitors of USP1/UAF1: Primary Screen | Ubiquitin carboxyl-terminal hydrolase 1 (Homo sapiens), O94782 | recombinant USP1/UAF1, Ub-Rhodamine cleavage fluorescence | Potency, µM (highest dose often 57.1 µM), inactives show top-dose activity change, negative = inhibition, hits mostly inhibitors | 390,000 compounds, 0.23% hits | AID 743255, 2014; active = well fitted inhibition curve with a large enough effect; inconclusive = small, poorly fitted or top-dose-only effect; inactive = no such curve, though single readings can be large or run the other way; note: potency is the fitted concentration of half-maximal effect; nearly all actives have a fitted effect of over 60% in size
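High-throughput fluorogenic screen: 1nM USP1/UAF1 complex, Ub-Rho substrate 150nM final, 50mM HEPES pH 7.8 with 0.5mM EDTA, 0.1 mg/ml BSA, 1mM TCEP and 0.01% Tween-20.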
Coupling enz: qHTS Assay for Inhibitors of Fructose-1,6-bisphosphate Aldolase from Giardia Lamblia: Coupling assay counterscreen; activity change, negative = inhibition, % at 58.2 µM, hits read low; 290,000 compounds, 0.67% hits; coupling enzyme system counterscreen, AmpLite Red fluorescence; in the data active = activity change below about -30%
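Fluorescence at 525 nm excitation and 598 nm emission measured inhibition of the coupled detection system without aldolase. Compounds (at 57.5 uM final) were preincubated 10 min at room temperature with coupling enzyme reagent before a 20 min substrate/AmpLite Red step.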
Starred values were filed as active, the others as inactive; i = inactive; ? = inconclusive; . = no result shown. % is set by controls: 0 for no effect and ±100 for the full control effect.

SMILES	KCNH2 WT inh	Giardia killer	KCNH2 3.1 block	USP1 inh	Coupling enz
Cc1ccc(NC(=O)C(C)N2CCc3ccccc3C2)cc1 (configuration not stated)	-4	-4	-115*	-21%	1
Cc1ccc(OCc2nc(-c3ccc(C(=O)NCCc4ccc(Cl)cc4)cc3)oc2C)cc1	.	.	.	-18%	.
COc1cccc(C2=Nn3c(nnc3-c3cc(OC)ccc3OC)SC2)c1	.	.	.	.	-1
NC(=O)COC(=O)c1cccnc1Nc1ccccc1F	6	6	-72*	-9%	0
CC/C=C1/N=C2C(=O)N(C)C(=O)N=C2N(C)N1	.	-88*	.	.	.
CCOc1ccccc1NC(=O)CN1CCCCCC1	7	9	16	-16%	2
O=C(NCCCN1CCN(c2ccc(F)cc2)CC1)NC12CC3CC(CC(C3)C1)C2	?	-10	-83*	-9%	2
Cc1ccc(C(=O)Nc2ccc3c(c2)OCCO3)c(Cl)c1	8	-83*	-5	2%	-2
Cc1cc(C)nc(/N=C(\N)N(Cc2ccccc2)Cc2ccccc2)n1	1	-4	-77*	-4%	5
O=c1[nH]c2ccccc2nc1N1CCOCC1	3	17	-1	-16%	4
C[C@H](CO)N1C[C@H](C)[C@@H](CN(C)C(=O)Nc2ccccc2)Oc2ccc(NC(=O)Nc3ccc4c(c3)OCO4)cc2C1=O	-17	5	-120*	?	.
CCC(=O)N1c2ccc(S(=O)(=O)N3CCN(c4ccccc4)CC3)cc2CC1C (configuration not stated)	.	.	.	-26%	.
CCOC(=O)/C(N=Nc1c(C)n(C)n(-c2ccccc2)c1=O)=C(\C)O	-5	-8	-10	-21%	4
Cc1cc(C)c(S(=O)(=O)Nc2ccc[nH]c2=O)c(C)c1	3	-5	-6	-20%	-72*
Cn1nc(-c2ccc(F)cc2)nc2c(=O)n(C)c(=O)nc1-2	.	-89*	.	.	.
Cc1cc(C)c(S(=O)(=O)N2CCCc3ccccc32)c(C)c1	-7	-14	-95*	-28%	-5
O=C(Nc1ccc(-c2cc(C(F)(F)F)nn2-c2ccccc2)cc1)c1cccc(F)c1	.	.	.	-26%	.
O=C1c2cccnc2C(=O)N1CO	-1	-26	2	-16%	0
CC(C)c1ccc(NC(=O)c2cn(C3CCCCC3)c(=O)c3c2c2ccccc2n3C)cc1	.	.	.	-28%	.
c1ccc(C[C@H]2CN=C(Nc3ccccc3)N2CC2CCC2)cc1	-7	-20	-14	-12%	.
Cc1ccc(Sc2ccccc2CN(C)C)c(N)c1	.	.	.	.	-1
CCCCNCC1C(Oc2ccc(Cl)cc2)C(=O)N1c1ccccc1C (configuration not stated)	5	25	-94*	-9%	-3
Cn1cc(C(=O)NCc2ccccc2)c(=O)c2cc(S(=O)(=O)N3CCCCCC3)ccc21	.	.	.	-21%	.
CCN(CC)C(=O)Cn1c(=O)n(CCc2ccccc2)c(=O)c2ccccc21	.	.	.	-24%	.
CCCCNC(=O)Cn1cnc2ccc(S(=O)(=O)N3CCC(C)CC3)cc2c1=O	-2	21	-12	1%	2
SMILES	KCNH2 WT inh	Giardia killer	KCNH2 3.1 block	USP1 inh	Coupling enz
CCCCn1c(NC(=O)c2ccc(Br)o2)c(S(=O)(=O)c2ccccc2)c2nc3ccccc3nc21	7	-9	1	28µM*	-6
O=C(Oc1ccc[nH]c1=O)c1ccc(F)cc1	-7	.	-1	-22%	.
Cc1cc(C)c(S(=O)(=O)Nc2cccc3cccnc23)c(C)c1	.	-10	.	.	-16
CCOC(=O)c1sc(N(Cc2ccccc2)C(=O)COC(=O)c2cnccn2)nc1C	-7	-7	-92*	-19%	-3
CC(C)C(=O)N1CCN(c2ccc(NC(=O)c3ccc([N+](=O)[O-])o3)cc2)CC1	-1	?	-14	-15%	-6
NS(=O)(=O)c1ccc(N2CCOCC2)c(C(=O)NCc2ccc3c(c2)OCO3)c1	4	5	10	-10%	.
CC(C(=O)Nc1ccc(S(=O)(=O)N2CCCC2)cc1)N1CCc2ccccc2C1 (configuration not stated)	-7	-5	-187*	-17%	.
Nc1nc(Cl)nc2c1ncn2C1OC(CO)C(O)C1F (configuration not stated)	.	.	.	.	4
COc1ccc(-n2nc(C(=O)N3CCN(c4cccc(C)c4)C(C)C3)c3c4ccccc4n(C)c3c2=O)cc1Cl (configuration not stated)	.	.	.	-2%	.
CCOc1ccc(NC(=O)/C(C#N)=C\c2ccc(N3CCCC3)c(C)c2)cc1	-10	-20	-1	22µM*	.
CCOc1ccc(S(=O)(=O)N(C)CC(=O)N2CCCC2)cc1	-9	-18	-100*	3%	1
Cc1nc2cccnc2n1C1CCN(C(=O)Nc2ccccc2C(F)(F)F)CC1	.	.	.	-14%	.
CCC1Cc2cc(O)ccc2C2=C1c1ccc(O)cc1CC2CC (configuration not stated)	.	.	.	.	3
CCCC(CC)Sc1nc2c([nH]1)c(=S)n(C)c(=O)n2C (configuration not stated)	-92*	-17	-14	-3%	.
CCOC(=O)c1c(C)[nH]c(C)c1S(=O)(=O)N1CCCC(C(=O)NCc2cccc(OC)c2)C1 (configuration not stated)	.	.	.	-20%	.
Nc1cc(N)nc(SCC(=O)N2CCN(S(=O)(=O)c3ccccc3)CC2)n1	-90*	-19	-11	-4%	2
CN(CC(=O)Nc1ccc(N2CCOCC2)cc1)C(=O)C12CC3CC(CC(C3)C1)C2	1	-4	-73*	-7%	.
CCC(C)N(C)Cc1cccc(C2(O)CCN(S(=O)(=O)c3ccc(F)c(C)c3)CC2)c1 (configuration not stated)	-43	-4	-100*	2%	-2
Cc1nc2ccc(Cl)cc2nc(C)/c1=N\O	-9	-1	-92*	?	-33*
O=C(Cc1ccc(NC(=O)N2CCCCc3ccccc32)cc1)NCc1ccccc1Br	.	.	.	-24%	.

Assay outcomes as filed in PubChem.
